Data on 99 molecules can be found in PubChem BioAssay AID1376 (SRMLSC, 2008).

Among all 220,000 compounds or so, about 530 (0.24%) were called active. The full list was thinned out, with actives kept by preference. Results with a measured potency or affinity are listed apart. Values without a mark were called inactive. Rule as the data show it: active = inhibition above about 13%; inconclusive = no clear call, values can overlap the other calls; inactive = below that.

In the test the target is Bifunctional protein GlmU (Mycobacterium tuberculosis (strain ATCC 25618 / H37Rv)) (UniProt P9WMN3). The test can be described thus: inhibition of mycobacterial GlmU enzyme – biochemical, glucosamine-1-phosphate acetyltransferase (AID 1376).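 Also: 0% = complete reaction with vehicle and 100% = reaction without substrate.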 The settings on record: M. tuberculosis GlmU acetyltransferase enzyme assay; hits give high values;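 tested at 30 µM in the primary screen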.
Sequence of Bifunctional protein GlmU (Mycobacterium tuberculosis (strain ATCC 25618 / H37Rv)) (P9WMN3 whole entry, looked up): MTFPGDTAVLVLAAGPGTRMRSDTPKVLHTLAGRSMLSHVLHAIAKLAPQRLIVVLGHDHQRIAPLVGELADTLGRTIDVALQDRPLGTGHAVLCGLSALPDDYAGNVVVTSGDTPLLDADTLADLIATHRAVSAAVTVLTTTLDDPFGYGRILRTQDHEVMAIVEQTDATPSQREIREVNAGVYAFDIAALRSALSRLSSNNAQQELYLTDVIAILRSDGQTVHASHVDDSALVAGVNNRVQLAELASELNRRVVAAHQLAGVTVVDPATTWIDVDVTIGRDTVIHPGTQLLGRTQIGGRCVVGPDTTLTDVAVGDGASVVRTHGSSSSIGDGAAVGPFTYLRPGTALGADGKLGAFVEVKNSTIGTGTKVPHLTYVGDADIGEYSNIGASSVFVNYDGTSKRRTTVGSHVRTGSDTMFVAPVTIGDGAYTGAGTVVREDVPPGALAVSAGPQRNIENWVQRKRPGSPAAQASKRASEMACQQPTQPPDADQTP
As to `O=C(O)C1Nc2ccc(OC(F)(F)F)cc2C2C=CCC12` (centres undefined), the inhibition (in general, the drop in the measured response relative to a control, in per cent) is 13.1% (active).

As to `COc1ccc(NC(=O)/C(Cl)=C(/Cl)S(=O)Cc2ccc(Cl)cc2)cn1` (centres undefined), the inhibition is 11.8%.

On to `O=C(O)c1ccccc1/C=N/NC(=O)C1CCCCC1`, for which the inhibition is 1.79%.

Take `O=C(O)C1CCCCC1C(=O)Nc1ccc(F)cc1F` (centres undefined): the inhibition was 5.94%.

On to `NC(=O)[C@@H]1CC2(CC(c3cccc(NC(=O)COc4ccc(Cl)cc4)c3)=NO2)CN1C(=O)COc1ccc(Cl)cc1` (some centres undefined), for which the inhibition is 3.68%.

Turning to `COC(=O)C(C(=O)OC)c1ncccc1[N+](=O)[O-]`, the inhibition is 3.41%.

For the molecule `C/C(=N\NC(=O)c1cccc(C)c1)c1cccc(NC(=O)c2ccco2)c1`, the inhibition was 21.3% (active).

As for `CCC(C)(C)NC(=O)C(c1ccccc1)N(Cc1cccnc1)C(=O)c1csnn1` (centres undefined), the inhibition was 0.49%.

Regarding `O=C(NCCCN1CCOCC1)c1sc2cc([N+](=O)[O-])ccc2c1Cl`, the inhibition was 12.9% (active).

As to `O=C(N/N=C/C=C/c1ccc(Br)cc1)C(O)c1ccccc1` (centres undefined), the inhibition was -4.11%.

As for `COc1cc(/C=N/NC(=O)c2cccnc2)ccc1OS(=O)(=O)c1cc(C)ccc1C`, the inhibition is -3.66%.

As for `CC1(C)OC(=O)C(=Cc2ccc(-c3ccc(Cl)c(C(=O)O)c3)o2)C(=O)O1`, the inhibition is 6.43%.

For the molecule `Cc1sc2nc(C3CC3)nc(SCC(=O)N3CC(=O)Nc4ccccc43)c2c1C`, the inhibition was 2.43%.

Turning to `CCn1c(SCC(=O)c2ccc(Cl)cc2)nnc1-c1cccs1`, the inhibition is -2.46%.

Consider `Nc1nc(N)c(N=Nc2ccc(C(=O)O)cc2)c(N)n1`, for which the inhibition was 13.1% (active).

As for `COc1ccc(C(=O)N/N=C(\C)c2ccc3c(c2)C2C=CCC2C(c2ccccc2)N3)cc1` (centres undefined), the inhibition was 7.99%.

Take `CC1=C(C#N)C(=O)N(C2CCS(=O)(=O)C2)C(=O)/C1=C\c1ccc(C)o1` (centres undefined): the inhibition was 5.88%.

For `CCN(CC)c1ccc(/C=N/N=C(c2ccccc2)c2ccccc2)c(O)c1`, the inhibition was 6.73%.

As for `CC(C)Oc1ccc(C(=O)Nc2ccc(N3CCCC3)cc2)cc1`, the inhibition is 2.23%.

For the molecule `O=C(O)c1cccc(N2C(=O)/C(=C/c3ccc(SCc4ccc(Cl)cc4)o3)SC2=S)c1`, the inhibition was 33.7% (active).

Take `Cc1c(C(=O)O)sc2nc(CSc3nnc(-c4ccc(F)cc4)n3C)[nH]c(=O)c12`: the inhibition was -3.36%.

In the case of `Cc1ccc(NC(=O)CN2C(=O)S/C(=C/c3ccc(O)c([N+](=O)[O-])c3)C2=O)cc1C`, the inhibition was 14.8% (active).

With `CN(C)c1ncc(S(=O)(=O)c2ccccc2)c(-c2ccccc2Cl)n1`, the inhibition is 13.9% (active).

Consider `O=C(NN1C(=O)/C(=C/C=C/c2ccco2)SC1=S)c1ccncc1`, for which the inhibition is 10.6%.

`Cc1ccccc1OCC(O)Cn1c(Br)nc2c1c(=O)[nH]c(=O)n2C` (centres undefined): the inhibition was 1.77%.

`Cc1ccccc1CSc1nnc(-c2cnccn2)n1C`: the inhibition was 4.71%.

Regarding `CCn1c(C)cc(/C=C2/SC(=S)NC2=O)c1C`, the inhibition was 1.44%.

Take `CSc1ccccc1NC(=O)Nc1cccc(Cl)c1`: the inhibition was 1%.

In the case of `COc1ccccc1NC(=O)CCC(=O)N(Cc1ccc(OC)c(OC)c1)c1nccs1`, the inhibition was -2.21%.

For `O=C(NC1CC1)C1Nc2ccc(OC(F)(F)F)cc2C2C=CCC12` (centres undefined), the inhibition is -0.17%.

As for `CC(C)c1cc(NCC2CCCO2)n2c(nc3ccccc32)c1C#N` (centres undefined), the inhibition was 5.33%.

As to `CCCC1=NN2C(=N)/C(=C\c3ccc(SCc4ccco4)o3)C(=O)N=C2S1`, the inhibition is 30.6%.

For the molecule `COc1cccc2sc(NNC(=O)C3COc4ccccc4O3)nc12` (centres undefined), the inhibition was 6.49%.

Regarding `Cc1cc(C)n2nc(C(=O)NCc3ccccc3)nc2n1`, the inhibition was -3.46%.

As for `Cc1cccc(NC(=O)CN2C(=O)S/C(=C\c3ccc(O)c([N+](=O)[O-])c3)C2=O)c1`, the inhibition is 3.95%.

Turning to `Cc1cc(NC(=O)C2CCCCC2C(=O)O)no1` (centres undefined), the inhibition was -2.61%.

With `COc1ccccc1CNC(=O)CS(=O)Cc1nc(-c2ccccc2C)oc1C` (centres undefined), the inhibition was -3.21%.

Take `Cc1cc(C)nc(NS(=O)(=O)c2ccc(NC(=O)CSc3nc(-c4ccccc4)c(C#N)c(=O)[nH]3)cc2)n1`: the inhibition is 13.9% (active).

Consider `Clc1ccc(Cn2cnc3ccccc32)cc1`, for which the inhibition was -0.58%.

For the molecule `COc1ccc([N+](=O)[O-])c(S(=O)(=O)c2ccccc2)n1`, the inhibition was 11.9%.

As for `CC1=C(C(=O)Nc2ccccc2)C(c2cccs2)n2nnnc2N1` (centres undefined), the inhibition is -3.97%.

`COc1cccc(CN2CCN(S(=O)(=O)c3ccc(Br)cc3)CC2)c1`: the inhibition is -0.5%.

On to `Cc1[nH]n(C2=NCCS2)c(=O)c1N=Nc1cccc(C(F)(F)F)c1`, for which the inhibition is -0.55%.

Turning to `COc1ccc(C)cc1-n1nnnc1SCC(=O)Nc1cc(C)on1`, the inhibition is 4.65%.

Regarding `O=C1CCCN1c1cc(Cl)cc(Cl)c1`, the inhibition was 0.87%.

With `O=C(NCC(=O)N(c1ccccc1)C(C(=O)NC1CCCCC1)c1cccnc1)c1cccs1` (centres undefined), the inhibition was -3.93%.

`CCN1C(=O)CC(N2CCOCC2)C1=O` (centres undefined): the inhibition was -3.77%.

In the case of `CC(/C=C1\SC(=S)N(C(C(=O)O)C(C)C)C1=O)=C\c1ccccc1` (centres undefined), the inhibition was 3.64%.

Take `COc1cc(/C=N/NC(=O)c2ccc(F)cc2)ccc1OC(=O)c1ccco1`: the inhibition is 1.03%.

`CCCn1c(SCc2ccon2)nc2ccccc2c1=O`: the inhibition was 1.08%.

Turning to `CCOc1ccc(NS(=O)(=O)c2ccc3[nH]c(=O)cc(C(=O)O)c3c2)cc1`, the inhibition is 5.18%.

`O=C(Nc1cccc2ccccc12)C1CCN(C(=O)Cc2ccccc2)CC1`: the inhibition is 0.74%.

Consider `CN1CCSc2ccc(C(=O)Nc3cc(F)ccc3F)cc21`, for which the inhibition was -5.68%.

As for `CCCCCC(=O)c1c(C)[nH]c(C(=O)OCC)c1C`, the inhibition was 2.82%.

Regarding `CN(c1ccccc1)c1nc(N)c([N+](=O)[O-])c(NCc2ccccc2)n1`, the inhibition is -0.66%.

For `CN(C)CC(C)(C)CN=Cc1c(O)[nH]c2ccccc12`, the inhibition was -4.17%.

As to `Cn1c(Cc2ccc3c(c2)OCO3)nnc1SCC(=O)N1CCc2ccccc2C1`, the inhibition was 1.71%.

For `CCN(CC(=O)NCc1ccc(Cl)cc1)S(=O)(=O)c1ccc(NC(C)=O)cc1`, the inhibition is -2.53%.

In the case of `Cc1cc(C(=O)CSc2n[nH]c(N)n2)c(C)n1-c1ccccc1`, the inhibition is 1.04%.

Regarding `COc1ccc(Nc2ccc(N3C(=O)CCC3=O)cc2[N+](=O)[O-])cn1`, the inhibition is 2.73%.

Take `CCCCNC(=O)Oc1c(Br)cc2sc(=O)oc2c1Br`: the inhibition is 13.8% (active).

On to `CC(C)S(=O)(=O)C1=NSC2=NC(=O)/C(=C\c3ccc(-c4ccccc4)o3)C(=N)N21`, for which the inhibition was 4.83%.

Turning to `O=C(COc1ccc(S(=O)(=O)NC2CCCCC2)cc1)N1CCN(c2ccc(F)cc2)CC1`, the inhibition was -2.74%.

With `Cc1ccc(Nc2c(-c3ccc(N4CCOCC4)cc3)nc3cnccn23)cc1`, the inhibition is -2.79%.

With `Cn1c(CSCCOc2ccccc2)n[nH]c1=S`, the inhibition is -1.84%.

Take `COC(=O)c1ccc(OCCOc2ccccc2)cc1`: the inhibition is 14.7% (active).

On to `O=C(c1ccc(O)cc1)c1ccc(C(=O)c2ccc(O)cc2)cc1`, for which the inhibition was -1.69%.

Take `O=C(O)C1C2C=CC(C2)C1C(=O)N1CCOCC1` (centres undefined): the inhibition was -2.63%.

As for `CC(OC(=O)c1ccco1)C(=O)NC1CCCCC1` (centres undefined), the inhibition was -0.47%.

In the case of `COCCCNC(=O)/C(C#N)=C/c1ccc(OCC(=O)O)c(OC)c1`, the inhibition is 13.8% (active).

`COc1ccc(NC(=O)C(CCS(C)(=O)=O)NC(C)=O)cc1` (centres undefined): the inhibition is 18.3% (active).

On to `O=C(CN1CCN(Cc2ccccc2)CC1)N/N=C/c1cccnc1`, for which the inhibition is 1.02%.

Turning to `Nc1nc(SCC(=O)NCc2ccccc2)n[nH]1`, the inhibition is 0.23%.

In the case of `CC(=O)NC(=O)NC1OC(=O)C(Cl)=C1Cl` (centres undefined), the inhibition was 2.53%.

On to `O=C(NCCn1cc(SCC(=O)N2CCOCC2)c2ccccc21)c1c(F)cccc1F`, for which the inhibition is 7.41%.

`COc1cc(CNCCN(C)C)c(Br)cc1OCC(=O)NCc1ccccc1`: the inhibition is -1.96%.

Regarding `O=C1NC(=S)S/C1=C\c1coc2ccccc2c1=O`, the inhibition was 5.72%.

As for `COc1ccccc1Nc1nc(N)nc(CN2CCOCC2)n1`, the inhibition is -4.21%.

In the case of `COc1ccc(Nc2ccccc2C(=O)O)cc1`, the inhibition is -1.06%.

`Cc1cccc(NC(=O)C2CCCN(S(=O)(=O)c3cccc4cccnc34)C2)c1` (centres undefined): the inhibition is 1.23%.

With `O=C1CN=C(c2ccc(F)cc2)c2oc3ccccc3c2N1`, the inhibition is 0.53%.

Take `COc1ccc(C(=O)Cc2ccc(OC)c(OC)c2)c(OC)c1`: the inhibition was 14.1% (active).

`O=C(N/N=C/c1ccc([N+](=O)[O-])o1)c1cc2c(ccc3ccccc32)o1`: the inhibition was -4.6%.

Take `CC1CCN(c2nncc3ccccc23)CC1`: the inhibition was 31.2% (active).

As to `N#C/C(=C/c1ccc(-c2ccc(S(N)(=O)=O)cc2)o1)c1nc2ccccc2s1`, the inhibition is 6.34%.

On to `O=C(O)c1ccccc1Nc1ccccc1C(=O)O`, for which the inhibition is -0.95%.

`COc1ccc(CCn2c(-c3cc([N+](=O)[O-])cc([N+](=O)[O-])c3)nc3nc4ccccc4nc32)cc1OC`: the inhibition is 1.37%.

As for `CN(C)Cc1c(O)ccc2c3c(c(=O)oc12)CCCCC3`, the inhibition is 0.45%.

Regarding `Cc1c(-c2ccco2)[n+](=O)c2c(n1[O-])CCCCC2`, the inhibition is 3.97%.

`Cc1ccc(-n2c(C)nc3c(cnn3-c3ccc(F)cc3)c2=O)cc1C`: the inhibition is -3.89%.

As to `CCCCC(CC)C1OCC(CN2CCCCC2)O1` (centres undefined), the inhibition was 7.5%.

For `O=c1sc(Nc2ccccc2)nc2ccccc12`, the inhibition was 4.04%.

`O=C1CN(/N=C/c2ccc([N+](=O)[O-])o2)C(=O)N1`: the inhibition is 0.61%.

With `O=C(CCSc1ccccc1)Nc1nnc(-c2ccccc2)o1`, the inhibition is -1.24%.

Consider `Cc1ccccc1CN1[C@@H](Cc2ccccc2)COCCS1(=O)=O`, for which the inhibition is -3.47%.

As to `Oc1cccc2cc3cccc(O)c3c(O)c12`, the inhibition is -0.27%.

Consider `O=C(c1ccccc1)N1CCN=C1c1ccccc1`, for which the inhibition was 3.08%.

With `C[C@@H]1Cc2c(O)c(O)cc(O)c2C(=O)O1`, the inhibition was -2.99%.

As to `Cc1noc(C)c1COC(=O)CCOc1ccccc1`, the inhibition was 13.2% (active).
